Test results as given in PubChem BioAssay.
Calls of active or inactive are those of the source.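 Rule for the calls: active = inhibition at or above 50% at 10 µM; inactive = inhibition below 50%.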

Experiment: inhibitors of Sendai virus-induced IRF3 signaling, primary screen, TLR/RLR signaling modifier project, cell-based, Sendai virus stimulus, luciferase, 10K MLSCN set (AID 602276);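 note: firefly luciferase from ISG56 promoter only with Renilla not read in this screen; 0% = Sendai virus plus DMSO and 100% = medium plus DMSO without virus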
Settings: HEK293 RL24 IRF3 luciferase reporter, at 10 µM, active compounds read high

inhibition, inactive:
CCOC(=O)N1CCN(C(=O)CN(Cc2ccccc2)S(=O)(=O)c2ccc(OC)c(C)c2)CC1 -4.93%, COC(=O)c1ccc(COC(=O)c2c(C)nn(Cc3ccccc3Cl)c2Cl)o1 17.9%, O=C(Nc1cccnc1)c1cc2c(ccc3ccccc32)o1 -38.2%, Clc1ccc(OCc2nnc(SCCN3CCCCC3)n2Cc2ccco2)cc1 8.16%, O=C(/C=C/N1CCOCC1)c1ccc(-c2ccccc2)cc1 -22.9%, COc1cccc(N2C(=O)N(c3ccccc3Cl)C3CS(=O)(=O)CC32)c1 (stereo unspecified) 15.6%, O=C(NCc1cccs1)c1cc2c(s1)CS(=O)(=O)C2 23.3%, CC(C)CC(c1nnnn1C(C)(C)C)N1CCN(C2CCCC2)CC1 (stereo unspecified) 5.92%, Cc1cc(C(=O)COC(=O)CCc2nc3ccccc3s2)c(C)n1C 16.3%, Cc1cc(C)n2nc(SCC(=O)N(C)Cc3ccccc3)nc2n1 -13.5%, CCCCCCC(c1c(C)n(C)n(-c2ccccc2)c1=O)c1c(C)n(C)n(-c2ccccc2)c1=O 7.89%, c1ccc2c(-c3nc(-c4ccncc4)no3)cccc2c1 -14.2%, CNC(=O)c1ccc2nc(NC(C)=O)sc2c1 -11.9%, O=C(c1ccccc1)c1ccc(N2CCNCC2)cc1 -41.5%, N#Cc1c(-c2ccc3c(c2)OCO3)csc1N -35.4%, Cc1ccc(Cn2c(SCC(N)=O)nc3c2c(=O)n(C)c(=O)n3C)cc1 0.352%
